This is an account of results in PubChem BioAssay.

Assay [1] addresses Cell division control protein 42 homolog (Homo sapiens) (UniProt P60953). Kind of assay: activated mutant Cdc42 GTP-binding inhibitors, dose response, biochemical, multiplex bead flow cytometry, Bodipy-FL-GTP (AID 1333;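 active = fitted half-maximal concentration within the tested dose range, moderate curve steepness, a statistically real signal drop, and little compound fluorescence or tag-binding interference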).
Assay [2] shares this target. Kind of assay: wildtype Cdc42 GTP-binding inhibitors, dose response, biochemical, multiplex bead flow cytometry, Bodipy-FL-GTP (AID 1334;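 active = fitted half-maximal concentration within the tested range, moderate curve steepness, significant signal drop, and little compound fluorescence or bead-linkage interference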). Conditions: bead-based flow cytometry, Bodipy-FL-GTP binding to GST-Cdc42; at 100 µM (top of the series) unless noted. A general note: A flow cytometer gives signals particle by particle.
Assay [3] has as its target GTPase HRas (Homo sapiens) (UniProt P01112). Kind of assay: inhibitors of GTP binding to wildtype Ras, dose response, biochemical, multiplex bead flow cytometry (AID 1335). Conditions: bead-based flow cytometry, Bodipy-GTP binding to GST-Ras; at 100 µM (top of the series) unless noted.
The subject of assay [4] is Ras-related protein Rab-7a (dog), GTP binding. Kind of assay: Rab7 GTP binding inhibitors, potency, dose response, biochemical, wildtype, multiplex bead flow cytometry (AID 1336; call rule not given here).
Assay [5] deals with Ras-related C3 botulinum toxin substrate 1 (Homo sapiens) (UniProt P63000). Kind of assay: wildtype Rac1 GTP binding inhibitors, dose response, biochemical, multiplex bead flow cytometry (AID 1340;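 active = dose curve with midpoint inside tested range, moderate steepness, plateau gap beyond fit error, low compound glow and bead-link interference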). The conditions noted are these: GST-Rac1 beads, Bodipy-FL-GTP binding; at 100 µM (top of the series) unless noted.
Assay [6] deals with GTPase HRas (Homo sapiens) (UniProt P01112). The experiment in a line: activated Ras mutant GTP binding inhibitors, dose response, biochemical, multiplex bead flow cytometry (AID 1341;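 active = dose-response curve with midpoint inside the tested range, moderate steepness, significant amplitude and little compound fluorescence or bead-attachment interference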;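 note: GST-tagged constitutively activated Ras mutant immobilized on beads and multiplexed with other GTPases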).

Each structure is given as a SMILES string. For part of these data: Results with a measured potency or affinity are listed apart. The source made the active and inactive calls.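 Rule for the calls, unless noted: active = fitted half-maximal concentration within 10 nM to 100 µM, steepness 0.5 to 2, significant signal drop, low assay interference; inactive = the rest.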

Cell division control protein 42 homolog (Homo sapiens), sequence (P60953 whole entry, looked up): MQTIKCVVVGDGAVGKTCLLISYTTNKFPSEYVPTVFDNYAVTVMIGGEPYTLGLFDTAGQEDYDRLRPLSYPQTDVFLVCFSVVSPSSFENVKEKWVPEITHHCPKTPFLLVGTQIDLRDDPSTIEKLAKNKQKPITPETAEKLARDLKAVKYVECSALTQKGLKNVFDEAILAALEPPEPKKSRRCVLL
GTPase HRas (Homo sapiens), sequence (P01112 whole entry, looked up): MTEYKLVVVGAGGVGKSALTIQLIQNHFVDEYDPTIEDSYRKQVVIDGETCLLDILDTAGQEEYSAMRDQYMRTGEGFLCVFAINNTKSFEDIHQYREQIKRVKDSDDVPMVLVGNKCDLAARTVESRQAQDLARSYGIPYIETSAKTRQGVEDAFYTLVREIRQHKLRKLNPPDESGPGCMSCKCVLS

As to `COc1ccc(/C=N/NC(=O)CSc2n[nH]c(=O)[nH]c2=O)cc1`, the compound was classed as inactive in assay [1], in assay [4] and in assay [6]. Moreover, the fluorescence, percent of control (lower = inhibition) in assay [2] worked out at 53.1%. This compound gave a GTP binding, percent of control in assay [3] of 69.6%. Moreover, in assay [5], the GTP binding signal, raw median fluorescence (lower = inhibition) (MCF (arbitrary fluorescence units)) was determined as 0.

Turning to `N#Cc1c(C(F)(F)F)cc(-c2ccc(Cl)cc2)[nH]c1=O`, the compound was called inactive in assay [1], in assay [4] and in assay [6]. In addition, the fluorescence, percent of control (lower = inhibition) in assay [2] was found to be 27.5%. For the same compound, the GTP binding, percent of control in assay [3] stood at 66%. Moreover, the GTP binding signal, raw median fluorescence (lower = inhibition) (MCF (arbitrary fluorescence units)) in assay [5] is 178.

For `COc1ccccc1OCCn1cc(C(=O)O)c2cc(Cl)ccc21`, the compound was classed as inactive in assay [1], in assay [4] and in assay [6]. For the same compound, in assay [2], the fluorescence, percent of control (lower = inhibition) turned out to be 55.3%. In assay [3], this compound gave a GTP binding, percent of control of 204%. In assay [5], this compound registered a GTP binding signal, raw median fluorescence (lower = inhibition) (MCF (arbitrary fluorescence units)) of 57.7.

In the case of `CCN(CC)c1ccc(/C=c2/sc3nnc(-c4ccccc4C)n3c2=O)cc1`, the compound was classed as inactive in assay [1], in assay [4] and in assay [6]. Besides, the fluorescence, percent of control (lower = inhibition) in assay [2] turned out to be 120%. The GTP binding, percent of control in assay [3] came out at 123%. In assay [5], this compound came in with a GTP binding signal, raw median fluorescence (lower = inhibition) (MCF (arbitrary fluorescence units)) of 236.

Regarding `O=C(N/N=C/c1ccc(-c2ccccc2[N+](=O)[O-])o1)c1cncc(Br)c1`, the call in assay [1], in assay [4] and in assay [6] was inactive. The fluorescence, percent of control (lower = inhibition) in assay [2] worked out at 44.2%. The same compound displayed a GTP binding, percent of control in assay [3] of 55.2%. In assay [5], this compound showed a GTP binding signal, raw median fluorescence (lower = inhibition) (MCF (arbitrary fluorescence units)) of 150.

For the compound `CCOc1cc(/C=N/NC(=O)c2cc(-c3cccnc3)nc3ccccc23)ccc1O`, the call in assay [1], in assay [4] and in assay [6] was inactive. In addition, in assay [2], the fluorescence, percent of control (lower = inhibition) came out at 33.8%. In assay [3], this compound showed a GTP binding, percent of control of 80.2%. In assay [5], this compound came in with a GTP binding signal, raw median fluorescence (lower = inhibition) (MCF (arbitrary fluorescence units)) of 188.

Turning to `COc1cccc(-n2nc3c(=S)[nH]nc(C)c3c2C)c1`, the call in assay [1], in assay [4] and in assay [6] was inactive. Further, the fluorescence, percent of control (lower = inhibition) in assay [2] came out at 50.1%. This compound also had a GTP binding, percent of control in assay [3] of 63.5%. Besides, in assay [5], the GTP binding signal, raw median fluorescence (lower = inhibition) (MCF (arbitrary fluorescence units)) amounted to 199.

For the compound `O=[N+]([O-])c1cc(-c2ncccn2)c([N+](=O)[O-])s1`, the call in assay [1], in assay [4] and in assay [6] was inactive. In addition, the fluorescence, percent of control (lower = inhibition) in assay [2] came to 16.9%. The GTP binding, percent of control in assay [3] turned out to be 70.3%. The compound further returned a GTP binding signal, raw median fluorescence (lower = inhibition) (MCF (arbitrary fluorescence units)) in assay [5] of 292.

As for `Cc1ccc(NC(=S)Nc2ccc3nc(-c4ccccn4)c(-c4ccccn4)nc3c2)cc1C`, the call in assay [1], in assay [4] and in assay [6] was inactive. For the same compound, in assay [2], the fluorescence, percent of control (lower = inhibition) was 53.7%. The GTP binding, percent of control in assay [3] was found to be 69%. The compound further came in with a GTP binding signal, raw median fluorescence (lower = inhibition) (MCF (arbitrary fluorescence units)) in assay [5] of 0.

With `Cc1ccc(C(=O)O)c(NCc2c(C)cccc2C)n1`, the compound was called inactive in assay [1], in assay [4] and in assay [6]. Also, in assay [2], the fluorescence, percent of control (lower = inhibition) was 58.8%. Further, in assay [3], the GTP binding, percent of control came to 224%. Moreover, the GTP binding signal, raw median fluorescence (lower = inhibition) (MCF (arbitrary fluorescence units)) in assay [5] came to 54.1.

For the compound `CCOc1ccccc1CNCc1sc(C(=O)O)cc1C`, the compound was classed as inactive in assay [1], in assay [4] and in assay [6]. In addition, the fluorescence, percent of control (lower = inhibition) in assay [2] is 59.6%. The same compound yielded a GTP binding, percent of control in assay [3] of 79.1%. In assay [5], this compound showed a GTP binding signal, raw median fluorescence (lower = inhibition) (MCF (arbitrary fluorescence units)) of 33.1.

As to `O=C(O)c1ccc(Nc2nc(-c3cc4ccccc4oc3=O)cs2)cc1O`, the compound was classed as inactive in assay [1], in assay [4] and in assay [6]. Moreover, the fluorescence, percent of control (lower = inhibition) in assay [2] was determined as 29.2%. In assay [3], this compound came in with a GTP binding, percent of control of 74.6%. This compound displayed a GTP binding signal, raw median fluorescence (lower = inhibition) (MCF (arbitrary fluorescence units)) in assay [5] of 177.

In the case of `Cc1ccccc1NC(=O)CN1C(=O)S/C(=C\c2ccc(-c3cc(C(=O)O)ccc3C)o2)C1=O`, the call in assay [1], in assay [4] and in assay [6] was inactive. The fluorescence, percent of control (lower = inhibition) in assay [2] came to 30.5%. For the same compound, the GTP binding, percent of control in assay [3] came to 77.4%. This compound showed a GTP binding signal, raw median fluorescence (lower = inhibition) (MCF (arbitrary fluorescence units)) in assay [5] of 258.

With `CCN1/C(=C\C=C2\C(=O)N(c3ccccc3)C(=S)N2C)Sc2ccccc21`, the result in assay [1], in assay [4] and in assay [6] was inactive. The fluorescence, percent of control (lower = inhibition) in assay [2] was 35.1%. This compound also had a GTP binding, percent of control in assay [3] of 73.9%. Also, the GTP binding signal, raw median fluorescence (lower = inhibition) (MCF (arbitrary fluorescence units)) in assay [5] was found to be 189.

Regarding `CCOC(=O)c1nc(Nc2ccc(C(=O)OC)cc2)c2ccccc2n1`, the compound was classed as inactive in assay [1], in assay [4] and in assay [6]. In addition, the fluorescence, percent of control (lower = inhibition) in assay [2] came out at 43.9%. The GTP binding, percent of control in assay [3] was 115%. Moreover, in assay [5], the GTP binding signal, raw median fluorescence (lower = inhibition) (MCF (arbitrary fluorescence units)) was found to be 128.
